From PubChem
Compounds with a hit are over-represented: about 3.4% of the library has one in this group of screens.
AmpC detergent = blocks E. coli AmpC beta-lactamase in detergent assay; P00811; AmpC hydrolysis of nitrocefin, absorbance 480 nm, 0.01% Triton; Potency, µM (series often up to 114 µM), without a hit: top-dose activity change, negative = inhibition, usual class: inhibitors; 0.041% of 370,000 active; AID 485294;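 also: 0% = no-compound wells and -100% = no-enzyme wells; nearly all actives have a fitted effect of over 25% in size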
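AmpC (5.3 nM in the dispensed reagent) in 20 mM phosphate pH 7.0 with 0.01% (detergent screen) or 0.0001% Triton X-100 was preincubated with compounds for 15 min at room temperature. Nitrocefin was then added from an 800 uM solution, and hydrolysis was followed at 480 nm.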
RE007 growth inh = less growth of the S. pombe RE007 Vpr strain; 0.21% of 360,000 active; Potency, µM (top dose mostly 92.2 µM), for the others: at the top dose activity change, negative = less growth, hits mostly inhibitors; S. pombe RE007 Vpr strain, BacTiter-Glo ATP luminescence, 24 h; AID 651644; active = well fitted falling curve with a large enough effect; inconclusive = small, poorly fitted or top-dose-only effect; inactive = no such curve, though single readings can be large or run the other way; also: nearly all actives have a fitted effect of over 50% in size
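Fission yeast RE007 carrying one integrated HIV-1 vpr copy, seeded at OD 0.01 in PMG+AL medium with 23 nL pinned compound. Grown 24 h at 30 degrees; viability read by BacTiter-Glo luminescence after 5 min.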
FBPA Giardia inh = inhibitors of Giardia lamblia fructose-1,6-bisphosphate aldolase | A8B2U2 | Potency, µM (doses to about 59.6 µM), without a hit: top-dose activity, negative = inhibition, hits mostly inhibitors | 0.71% of 290,000 active | purified Giardia FBPA; also: nearly all actives have a fitted effect of over 55% in size
Target sequence (A8B2U2 whole entry, looked up): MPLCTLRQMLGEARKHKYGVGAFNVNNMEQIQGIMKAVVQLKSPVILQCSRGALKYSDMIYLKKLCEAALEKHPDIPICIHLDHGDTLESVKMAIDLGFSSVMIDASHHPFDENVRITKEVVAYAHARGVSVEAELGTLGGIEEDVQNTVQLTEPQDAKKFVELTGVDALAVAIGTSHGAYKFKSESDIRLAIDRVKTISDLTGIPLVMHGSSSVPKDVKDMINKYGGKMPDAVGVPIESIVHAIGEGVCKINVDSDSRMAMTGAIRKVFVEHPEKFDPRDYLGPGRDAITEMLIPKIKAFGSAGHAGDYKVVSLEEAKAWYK
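40 nM FBPA preincubated 10 min at RT with compound (up to 57.5 uM final), then substrate plus GAPDH/TPI/NAD/arsenate coupling and diaphorase/resazurin added. Fluorescence read after 20 min at RT, 525/598 nm.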
Sm TGR block = inhibitors of Schistosoma mansoni thioredoxin glutathione reductase. Q962Y6. purified TGR, DTNB reduction, TNB absorbance 405 nm. Potency, µM (titrated, usually from 114 µM), for the others: at the top dose activity change, negative = inhibition, most hits filed as inhibitors. 3% of 360,000 active. AID 485364; also: nearly all actives have a fitted effect of over 60% in size
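First, TGR (20 nM dispensed) and NADPH were mixed with compound. Second, a 15 min room-temperature incubation followed. Third, further NADPH and then DTNB were added to start the reaction. Finally, TNB absorbance was monitored kinetically.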
AmpC inh no detg = AmpC beta-lactamase inhibition without detergent | P00811 | AmpC nitrocefin hydrolysis, absorbance 480 nm, 0.0001% Triton | Potency, µM (doses to about 57.1 µM), for the others: at the top dose activity change, negative = inhibition, usual class: inhibitors | 0.52% of 330,000 active | AID 485341;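 also: plate controls were no compound for no effect and no enzyme for full effect; nearly all actives have a fitted effect of over 20% in size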
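AmpC (5.3 nM in the dispensed reagent) in 20 mM phosphate pH 7.0 with 0.01% (detergent screen) or 0.0001% Triton X-100 was preincubated with compounds for 15 min at room temperature. Nitrocefin was then added from an 800 uM solution, and hydrolysis was followed at 480 nm.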
* hit, by the source's call; u = inconclusive; x = not tested or not shown; [ ] = remark or other dose. Unless noted, calls follow the shape of the dose curve; as a rule, active = well fitted curve in the direction sought with a large enough effect; inconclusive = small, poorly fitted or top-dose-only effect, or another doubt; inactive = no such curve, though single readings can be large; an effect the other way counts as inactive or inconclusive. Unless noted, % is scaled to controls: 0 for no effect and ±100 for the full control effect; potency is read from the fitted curve at half-maximal effect.

SMILES | AmpC detergent | RE007 growth inh | FBPA Giardia inh | Sm TGR block | AmpC inh no detg
CCOc1ccccc1NC(=O)c1c(NCc2sccc2C)sc2c1CCCCC2 | 0% | x | x | 40µM* | x
O=C(O)CCc1ccc(-c2ccc(F)cc2)n1CCC(=O)O | 3% | 1% | 3% | 14µM* | -27%
CCOC(=O)C(C)Oc1cccc2c(=O)n(CC(=O)Nc3cccc(OC)c3)ccc12 (centres undefined) | u | -3% | 8% | 0% | 7.1µM*
COc1cccc(CN2C(=O)C3(SCC(=O)N3c3ccc(C(C)C)cc3)c3ccccc32)c1 (centres undefined) | 22% | x | x | 4% | x
COCCNc1nc2cc(-c3ccc(F)cc3)sc2c(=O)n1C | x | 1% | x | x | x
C=CCc1ccc(OCC(O)COCC)c(OC)c1 (centres undefined) | u | 0% | 3% | 43% | -3%
O=C(N/N=C\c1ccc([N+](=O)[O-])o1)c1cncc(Br)c1 | 1% | -22% | u | 35µM* | 0%
CCOC(=O)Cc1csc(NS(=O)(=O)c2ccc(F)cc2)n1 | 6% | 1% | 0% | 6% | -20%
O=C(COC(=O)c1cc(S(=O)(=O)N2CCc3ccccc3C2)ccc1Cl)NCc1ccco1 | u | 11% | -27% | 18µM* | -40%
CCN(CC)CCN1C(=O)C(=O)/C(=C(/O)c2ccc(OC)cc2)C1c1cccs1 (centres undefined) | u | x | x | 45µM* | 17%
Cc1cc(NC(=S)NC(=O)/C=C/c2ccc(S(=O)(=O)N3CCOCC3)cc2)ccc1Br | -1% | 5% | -4% | 6% | -12%
O=C(CSc1ccc(Cl)cc1)c1ccco1 | -5% | -25% | u | 5.6µM* | -31%
CCc1ccc(NC(=O)c2cc3sc(Cl)cc3n2C)cc1 | 56µM* | x | x | -1% | x
O=C(O)c1ccc2ncsc2c1 | 2% | -6% | 6% | -8% | -10%
O=C(/C=C/c1ccc(Cl)cc1)NC(=S)Nc1ccc(C(=O)O)cc1 | -7% | 1% | -1% | 10µM* | -13%
N#Cc1ccc2c(c1)NC(=O)C1CCCN21 (centres undefined) | 2% | 5% | -8% | 20µM* | -42%
O=C(/C=C\c1cn(-c2ccccc2)nc1-c1ccccc1)Nc1nccs1 | -14% | -9% | 2% | -6% | 11µM*
CCn1c(CSc2nnc(-c3ccncc3)n2CCOC)nc2cc(C(=O)O)ccc21 | 0% | -14% | u | 1% | -17%
O=C(CC12CC3CC(CC(C3)C1)C2)NCC(=O)OCc1cc(=O)oc2ccc3ccccc3c12 | -10% | -9% | -1% | -9% | -16%
CC(C)CCNC(=O)c1cc(-c2ccco2)nc2ccccc12 | 0% | 14% | -1% | 40µM* | 62%
O=C(Cn1nc(-c2ccco2)ccc1=O)Nc1cc(C(F)(F)F)ccc1Cl | 2% | -3% | x | 50µM* | -12%
O=C(c1ccccc1)c1coc2ccc(O)c(CN3CCOCC3)c12 | -7% | -7% | 2% | 1% | -5%
Cc1ccc(NC(=O)CSc2nnc(-c3ccco3)o2)c(C)c1 | -10% | -6% | -4% | x | -11%
COc1ccc(S(=O)(=O)Nc2cc3c4c(oc3c3ccccc23)CCCC4=O)cc1 | 27% | -12% | 22% | -24% | -26%
Cc1nn(-c2ccccc2)c(C)c1C(=O)OCC(N)=O | u | -3% | 7% | 0% | -2%[11.4 µM]
SMILES | AmpC detergent | RE007 growth inh | FBPA Giardia inh | Sm TGR block | AmpC inh no detg
O=C(NCC(F)(F)F)c1ccc2sc([C@H]3C[C@H](O)[C@@H](CO)O3)nc2c1 | x | -1%[18.4 µM] | x | x | x
COc1ccc(CN(C)S(=O)(=O)c2nnc(NC(=O)c3ccccc3OC)s2)cc1OC | -6% | -2% | -17% | -12% | 20%
Cc1ccc(OCC(=O)NCc2ccco2)cc1C | u | u | -5% | 35µM* | -15%
O=C(Nc1cccc(C(F)(F)F)c1)c1cc2c(=O)c3ccccc3oc2nc1C(F)(F)F | 3% | -3% | 4% | 3% | -23%
Cc1cc(NC(=O)C(C)SCC(=O)Nc2ccccc2OC(F)F)no1 (centres undefined) | 2% | 6% | 14% | 3% | -27%
Cc1ccc(C)c(NC(=O)C(OC(=O)c2ccc(NC(=O)CC#N)cc2)c2ccccc2)c1 (centres undefined) | 2% | 2% | x | -4% | -57%
CC(=C/c1ccco1)/C=N/NC(=O)c1ccncc1 | 3% | -6% | u | 45µM* | -18%
